PubChem BioAssay (Tox21)
Records with an inconclusive call do not appear. The source made the active and inactive calls. Unless noted, the call rests on the fitted dose curve; in most records, active means well fitted curve in the direction sought with a large enough effect in the repeat runs; inconclusive means weak or mixed curves; inactive means no such curve, though single readings can be large; an effect the other way counts as inactive or inconclusive.

Experiments:
[1] = qHTS assay for small molecules that induce genotoxicity in human embryonic kidney cells expressing luciferase-tagged ATAD5 (AID 651632); further: nearly all actives have a fitted effect of over 15% in size; further: potency means the concentration at half of the fitted maximal effect
How it was run: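 Luminescence read-out: after 16 hr compound exposure at 37C, ATAD5-luciferase HEK293T cells received Amplite, 30 min RT, then CCD imaging. A rise in signal marks genotoxic stress.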

[2] = qHTS assay for small molecule agonists of the p53 signaling pathway - cell viability (AID 651633; calls by dose curve; further: nearly all actives have a fitted effect of over 30% in size; further: potency means the concentration at half of the fitted maximal effect)
How it was run: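 Viability counter-read: CellTiter-Glo luminescence (30 min, room temperature) in the same p53RE-bla plates. These plates had been exposed to compounds for 16 h at 37 C.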

[3] = qHTS assay for small molecules that induce genotoxicity in human embryonic kidney cells expressing luciferase-tagged ATAD5 - cell viability (AID 651634; calls by dose curve; further: nearly all actives have a fitted effect of over 25% in size; further: potency means the concentration at half of the fitted maximal effect)
How it was run: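 HEK293T ATAD5-luc cells, 2,000/well; compound 15.5 hr, 37C/5% CO2; CellTiter-Fluor 30 min, 37C; fluorescence read.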

[4] = qHTS assay for small molecule disruptors of the mitochondrial membrane potential - cell viability (AID 720634; calls by dose curve;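 further: human HepG2 liver cancer cells; series mostly up to about 83 µM; nearly all actives have a fitted effect of over 20% in size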)
How it was run: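 Luminescence from CellTiter-Glo (ATP content) gave viability in HepG2 cells, read in the same wells as the MMP dye assay after 1 hr compound exposure at 37 C.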

[5] = qHTS assay to test for compound auto fluorescence at 590 nm (red) in HepG2 cells (AID 720674)
How it was run: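 We screened compounds on adherent HepG2 cells, incubating them for an hour at 37 C in 5% CO2 before reading emission at 590 nm under 540 nm excitation; values reflect equivalence to Rose Bengal sodium fluorescence.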

[6] = qHTS assay to test for compound auto fluorescence at 460 nm (blue) in HEK293 cells (AID 720678)
How it was run: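 Intrinsic compound fluorescence is recorded in live HEK293 cultures after overnight incubation at 37C, 5% CO2, using excitation 405 nm and emission 460 nm. Values are referenced to triamterene.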

[7] = qHTS assay to test for compound auto fluorescence at 590 nm (red) in HEK293 cells (AID 720679)
How it was run: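 Red autofluorescence, HEK293 cells: 2,000 cells/well; attach 4-5 hr 37C; add 23 nL cpd or DMSO; incubate o/n 37C 5% CO2; read Ex540/Em590; Rose Bengal sodium reference.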

[8] = qHTS assay to test for compound auto fluorescence at 535 nm (green) in HEK293 cells (AID 720680)
[9] = qHTS assay to test for compound auto fluorescence at 460 nm (blue) in HEK293 cell free culture (AID 720681)
How it was run: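 Blue fluorescence (Ex 405/Em 460 nm, triamterene-equivalent) was read immediately after pin transfer of compound or DMSO into medium (DMEM, 10% FBS) without cells.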

[10] = qHTS assay to test for compound auto fluorescence at 535 nm (green) in HEK293 cell free culture (AID 720682)
How it was run: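 DMEM + 10% FBS, cell-free; cpd or DMSO pinned in; Ex485/Em535 read; output as fluorescein-equivalent signal.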

[11] = qHTS assay to test for compound auto fluorescence at 590 nm (red) in HEK293 cell free culture (AID 720683)
How it was run: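 Red-channel autofluorescence of compounds in culture medium (DMEM, 10% FBS), no cells, measured at 540/590 nm. Rose Bengal sodium is the reference fluorophore for equivalence.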

[12] = qHTS assay to identify small molecule antagonists of the glucocorticoid receptor (GR) signaling pathway - cell viability counter screen (AID 720693); further: nearly all actives have a fitted effect of over 55% in size; further: potency means the concentration at half of the fitted maximal effect
[13] = qHTS assay for identifying genotoxic compounds that show differential cytotoxicity against isogenic chicken DT40 cell lines with known DNA damage response pathways - Rad54/Ku70 mutant cell line (AID 743015); further: nearly all actives have a fitted effect of over 60% in size; further: potency means the concentration at half of the fitted maximal effect
Aromatase (Homo sapiens) = Aromatase (Homo sapiens) (UniProt P11511); test: qHTS assay to identify aromatase inhibitors (AID 743083); further: series mostly up to about 70 µM; nearly all actives have a fitted effect of over 55% in size
Aromatase (Homo sapiens), sequence (P11511 whole entry, looked up): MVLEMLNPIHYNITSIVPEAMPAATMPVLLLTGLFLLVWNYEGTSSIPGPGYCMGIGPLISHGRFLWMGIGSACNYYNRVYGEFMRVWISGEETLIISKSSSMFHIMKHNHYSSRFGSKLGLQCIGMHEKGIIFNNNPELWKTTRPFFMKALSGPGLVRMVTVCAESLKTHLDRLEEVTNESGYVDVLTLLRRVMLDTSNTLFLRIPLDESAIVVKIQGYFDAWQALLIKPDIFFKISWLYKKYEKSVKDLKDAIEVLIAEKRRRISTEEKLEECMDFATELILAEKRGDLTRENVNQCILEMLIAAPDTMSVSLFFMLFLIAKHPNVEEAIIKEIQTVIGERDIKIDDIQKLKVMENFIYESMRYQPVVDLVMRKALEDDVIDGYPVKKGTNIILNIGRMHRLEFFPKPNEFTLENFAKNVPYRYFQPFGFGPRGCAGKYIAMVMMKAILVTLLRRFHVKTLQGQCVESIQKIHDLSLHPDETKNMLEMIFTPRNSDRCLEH

[14] = qHTS assay to identify aromatase inhibitors - cell viability counter screen (AID 743084);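 further: cells stimulated with testosterone during compound exposure; nearly all actives have a fitted effect of over 55% in size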
[15] = target: Aryl hydrocarbon receptor (Homo sapiens) (UniProt P35869); test: qHTS assay to identify small molecule that activate the aryl hydrocarbon receptor (AhR) signaling pathway (AID 743085); further: nearly all actives have a fitted effect of over 15% in size; further: potency means the concentration at half of the fitted maximal effect
Aryl hydrocarbon receptor (Homo sapiens), sequence (P35869 whole entry, looked up): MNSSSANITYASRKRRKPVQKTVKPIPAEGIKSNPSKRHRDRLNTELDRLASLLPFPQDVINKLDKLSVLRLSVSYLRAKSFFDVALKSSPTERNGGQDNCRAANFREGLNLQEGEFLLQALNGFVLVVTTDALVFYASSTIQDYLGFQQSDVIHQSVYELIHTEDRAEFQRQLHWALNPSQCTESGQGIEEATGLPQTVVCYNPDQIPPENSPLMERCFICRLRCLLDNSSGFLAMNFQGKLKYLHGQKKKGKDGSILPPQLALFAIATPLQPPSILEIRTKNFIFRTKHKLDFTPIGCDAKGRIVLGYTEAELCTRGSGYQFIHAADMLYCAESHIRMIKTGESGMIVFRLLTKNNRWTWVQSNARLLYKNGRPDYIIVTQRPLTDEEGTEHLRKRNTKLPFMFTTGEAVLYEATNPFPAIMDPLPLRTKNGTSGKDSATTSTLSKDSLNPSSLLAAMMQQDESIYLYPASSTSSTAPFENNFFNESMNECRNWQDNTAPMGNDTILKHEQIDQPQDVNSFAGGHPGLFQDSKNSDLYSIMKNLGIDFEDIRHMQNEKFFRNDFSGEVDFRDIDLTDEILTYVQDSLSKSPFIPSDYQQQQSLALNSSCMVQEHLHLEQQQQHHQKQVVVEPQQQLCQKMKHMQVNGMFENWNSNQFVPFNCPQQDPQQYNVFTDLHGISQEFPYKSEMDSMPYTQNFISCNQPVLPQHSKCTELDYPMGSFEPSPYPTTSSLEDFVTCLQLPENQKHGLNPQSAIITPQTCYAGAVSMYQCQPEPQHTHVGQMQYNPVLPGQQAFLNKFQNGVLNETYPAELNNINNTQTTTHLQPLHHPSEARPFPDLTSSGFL
How it was run: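 A multiplexed format paired cell viability (CellTiter-Fluor fluorescence) with AhR-dependent luciferase output (ONE-Glo luminescence) in the same wells of HepG2 DRE-luc cells after 24 h compound exposure at 37C.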

[16] = qHTS assay to identify small molecule that activate the aryl hydrocarbon receptor (AhR) signaling pathway - cell viability counter screen (AID 743086); further: nearly all actives have a fitted effect of over 45% in size; further: potency means the concentration at half of the fitted maximal effect
How it was run: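 Cytotoxicity counter screen: CellTiter-Fluor signal (30 min, 37 C) in 4000 HepG2 cells/well carrying the DRE-luciferase reporter, following 24 h compound exposure at 37 C.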

[17] = qHTS assay to identify small molecule phospholipidosis (PLD) inducers (AID 1259344; active means well fitted curve in the direction sought with a large enough effect; an effect the other way counts as inactive or inconclusive)
How it was run: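 Phospholipid accumulation was scored by imaging: fixed, Hoechst-counterstained HepG2 cells stained with LipidTOX Red after 24 h compound exposure at 37 C. Read-outs were pit count and pit intensity per well or per cell, with amiodarone and DMSO controls.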

[18] = qHTS assay to identify small molecule antagonists of the estrogen receptor alpha (ER-alpha) signaling pathway - cell viability counter screen (AID 743074; calls by dose curve;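 further: HEK293 cells carrying ER-alpha-UAS-bla reporter stimulated with 17beta-estradiol; nearly all actives have a fitted effect of over 45% in size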)
On the % scale 0 is the no-effect control and ±100 the full control effect.

C1CN(P2(N3CC3)=NP(N3CC3)(N3CC3)=NP(N3CC3)(N3CC3)=N2)CCO1 (stereo not drawn)
active: Potency [13] 8.41 µM
inactive: Potency [1] | Potency [2] | Potency [3] | Potency [4] | outcome [5] | Potency [6] | outcome [7] | Potency [8] | Potency [9] | Potency [10] | outcome [11] | Potency [12] | Potency (Aromatase (Homo sapiens)) | Potency [14] | Potency [15] | Potency [16] | PLD induction [17] 0.928% [at 7.66 µM]

CNC(C)Cc1ccccc1 (stereo not drawn)
inactive: Potency [1] | Potency [2] | Potency [3] | Potency [4] | outcome [5] | Potency [6] | outcome [7] | Potency [8] | Potency [9] | Potency [10] | outcome [11] | Potency [12] | Potency [13] | Potency [18] | Potency (Aromatase (Homo sapiens)) | Potency [14] | Potency [16] | Potency [17]

CN1C(=O)CC(=O)N(c2ccccc2)c2cc(Cl)ccc21
inactive: Potency [1] | Potency [2] | Potency [3] | Potency [4] | outcome [5] | Potency [6] | outcome [7] | Potency [9] | Potency [10] | outcome [11] | Potency [12] | Potency [13] | Potency [18] | Potency (Aromatase (Homo sapiens)) | Potency [14] | Potency [15] | Potency [16] | Potency [17]

c1ccc(C2(N3CCCC3)CCCCC2)cc1
active: Potency [2] 26.6 µM | Potency [12] 26.8 µM | Potency [13] 7.5 µM | Potency [15] 26.6 µM
inactive: Potency [1] | Potency [4] | outcome [5] | Potency [6] | outcome [7] | Potency [8] | Potency [9] | Potency [10] | outcome [11] | Potency [18] | Potency (Aromatase (Homo sapiens)) | Potency [14] | Potency [16] | Potency [17]

C[C@@H]1[C@@H]2Cc3ccc(O)cc3[C@@]1(C)CCN2CC1CC1
inactive: Potency [1] | Potency [2] | Potency [3] | Potency [4] | outcome [5] | Potency [6] | outcome [7] | Potency [8] | Potency [9] | Potency [10] | outcome [11] | Potency [12] | Potency [13] | Potency [18] | Potency (Aromatase (Homo sapiens)) | Potency [14] | Potency [15] | Potency [16] | PLD induction [17] 5.17% [at 7.66 µM]

CNC(C)CC1CCCCC1 (stereo not drawn)
inactive: Potency [1] | Potency [2] | Potency [3] | Potency [4] | outcome [5] | Potency [6] | outcome [7] | Potency [8] | Potency [9] | Potency [10] | outcome [11] | Potency [12] | Potency [18] | Potency (Aromatase (Homo sapiens)) | Potency [14] | Potency [15] | Potency [16] | Potency [17]

c1ccc2c(c1)Sc1ccccc1N2C[C@@H]1CN2CCC1CC2
inactive: Potency [1] | Potency [2] | Potency [3] | Potency [4] | outcome [5] | Potency [6] | outcome [7] | Potency [8] | Potency [9] | Potency [10] | outcome [11] | Potency [12] | Potency [13] | Potency [18] | Potency (Aromatase (Homo sapiens)) | Potency [14] | Potency [15] | Potency [16] | Potency [17]

COc1cc([C@@H]2c3cc4c(cc3[C@@H](O)[C@H]3COC(=O)[C@H]23)OCO4)cc(OC)c1O
active: Potency [1] 1.88 µM | Potency [3] 0.298 µM | Potency [13] 0.266 µM | Potency [16] 29.8 µM
inactive: Potency [2] | Potency [4] | outcome [5] | Potency [6] | outcome [7] | Potency [8] | Potency [9] | Potency [10] | outcome [11] | Potency [12] | Potency [18] | Potency (Aromatase (Homo sapiens)) | Potency [14] | Potency [17]

C[C@@H](N)C(=O)c1ccccc1
inactive: Potency [1] | Potency [2] | Potency [3] | Potency [4] | outcome [5] | Potency [6] | outcome [7] | Potency [8] | Potency [9] | Potency [10] | outcome [11] | Potency [12] | Potency [13] | Potency (Aromatase (Homo sapiens)) | Potency [14] | Potency [16] | Potency [17]

CCC1(c2ccccc2)C(=O)NC(=O)N(C)C1=O (stereo not drawn)
inactive: Potency [1] | Potency [2] | Potency [3] | Potency [4] | outcome [5] | Potency [6] | outcome [7] | Potency [8] | Potency [9] | Potency [10] | outcome [11] | Potency [12] | Potency [13] | Potency (Aromatase (Homo sapiens)) | Potency [14] | Potency [15] | Potency [16] | Potency [17]

CCc1cc(OC)c(C[C@@H](C)N)cc1OC
active: Potency [13] 71.4 µM
inactive: Potency [1] | Potency [2] | Potency [3] | Potency [4] | outcome [5] | Potency [6] | outcome [7] | Potency [8] | Potency [9] | Potency [10] | Potency [12] | Potency [18] | Potency (Aromatase (Homo sapiens)) | Potency [14] | Potency [15] | Potency [17]

CN[C@]1(c2ccccc2Cl)CCCCC1=O
inactive: Potency [1] | Potency [2] | Potency [3] | Potency [4] | outcome [5] | Potency [6] | outcome [7] | Potency [8] | Potency [9] | Potency [10] | outcome [11] | Potency [12] | Potency [13] | Potency (Aromatase (Homo sapiens)) | Potency [14] | Potency [15] | Potency [16] | Potency [17]

O=C(NC(=O)c1c(F)cccc1F)Nc1ccc(Cl)c(Oc2ncc(C(F)(F)F)cc2Cl)c1
inactive: Potency [1] | Potency [3] | Potency [4] | outcome [5] | Potency [6] | outcome [7] | Potency [8] | Potency [9] | Potency [10] | outcome [11] | Potency [12] | Potency [18] | Potency (Aromatase (Homo sapiens)) | Potency [14] | Potency [15] | Potency [16] | Potency [17]
